Source: PubChem BioAssay (The Scripps Research Institute Molecular Screening Center)
SRC1 TRFRET art: flags TR-FRET format artefacts in PPARgamma SRC-1 recruitment agonist screen; TR-FRET detection artefact counter-screen, emission ratio; active compounds read high; TR-FRET ratio at 8 µM; 99,000 tested, 0.34% active; AID 1051; in the data active = TR-FRET ratio above about 2300
PPARg SRC2 recr: agonists of SRC-2 recruitment by human PPARgamma; P37231; PPARgamma LBD-SRC-2 recruitment, biochemical; activation, % at 8 µM; 200,000 tested, 0.34% active; AID 1032;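 note: 0% = vehicle and 100% = reference agonist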
Target sequence (P37231 whole entry, looked up, the tested form may be a part): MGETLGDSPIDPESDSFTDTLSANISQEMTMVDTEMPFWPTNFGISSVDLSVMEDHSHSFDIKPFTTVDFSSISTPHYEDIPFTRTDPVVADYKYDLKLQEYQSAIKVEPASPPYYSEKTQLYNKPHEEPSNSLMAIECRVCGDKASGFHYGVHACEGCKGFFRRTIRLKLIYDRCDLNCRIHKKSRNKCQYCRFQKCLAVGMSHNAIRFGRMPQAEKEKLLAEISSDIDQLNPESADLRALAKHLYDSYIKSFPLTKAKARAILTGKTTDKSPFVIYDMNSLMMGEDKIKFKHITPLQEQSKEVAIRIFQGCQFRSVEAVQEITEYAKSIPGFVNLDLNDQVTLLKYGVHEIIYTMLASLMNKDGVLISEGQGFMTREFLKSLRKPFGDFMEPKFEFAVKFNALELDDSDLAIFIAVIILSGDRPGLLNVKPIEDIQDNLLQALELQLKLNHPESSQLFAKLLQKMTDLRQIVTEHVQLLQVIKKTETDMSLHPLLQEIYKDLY
PPARg SRC1 recr: PPARgamma-driven SRC-1 recruitment agonism | PPARgamma-SRC-1 coactivator recruitment biochemical assay | activation, % at 8 µM | 200,000 tested, 0.41% active | AID 631; in the data active = activation above about 19%;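 note: 0% = DMSO and 100% = reference agonist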
SRC3 TRFRET art: TR-FRET artefact, counter-screen to PPARgamma/SRC-3 agonist assay; PPARgamma/SRC-3 format; active compounds read high; TR-FRET ratio at 8 µM; 99,000 tested, 0.39% active; AID 1048; in the data active = TR-FRET ratio above about 2000
TR-FRET SRC-2 ct: counter-screen for PPARgamma SRC-2 recruitment agonists: TR-FRET artefact. active compounds read high. TR-FRET ratio at 8 µM. 200,000 tested, 0.4% active. AID 1049; in the data active = TR-FRET ratio above about 2000
PPARg SRC3 recr: promotes SRC-3 coactivator recruitment by human PPARgamma. P37231. biochemical PPARgamma/SRC-3 coactivator recruitment assay. activation, % at 8 µM. 200,000 tested, 0.26% active. AID 731; in the data active = activation above about 23%;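 note: 0% = DMSO and 100% = reference agonist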
PPARg SRC2 ag: confirmation of agonists of SRC-2 recruitment by human PPARgamma | shares compounds with PPARg SRC3 recr | biochemical SRC-2 recruitment by PPARgamma | activation, % at 8 µM | 790 tested, 52% active;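 note: 0% = vehicle alone and 100% = reference agonist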
PPARg SRC1 conf: human PPARgamma SRC-1 recruitment agonism, confirmation | shares compounds with PPARg SRC3 recr | PPARgamma–SRC-1 coactivator recruitment biochemical assay | activation, % at 8 µM | 790 tested, 43% active | AID 1300; in the data active = activation above about 20%;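 note: 0% = vehicle wells and 100% = reference agonist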
PPARg SRC3 ag: human PPARgamma SRC-3 recruitment agonism, confirmation | shares compounds with PPARg SRC3 recr | biochemical PPARgamma-SRC-3 coactivator recruitment, agonist mode | activation, % at 8 µM | 790 tested, 29% active | AID 1301; in the data active = activation above about 24%;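 note: 0% = vehicle wells and 100% = reference agonist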
* hit, by the source's call; . = no result given. A selection: hits, their analogues and other compounds. The true share with any hit is near 0.84%. Cut-off read from the data, not from the text of the source, unless noted: active = activation above about 22%; inactive = the rest.

SMILES	SRC1 TRFRET art	PPARg SRC2 recr	PPARg SRC1 recr	SRC3 TRFRET art	TR-FRET SRC-2 ct	PPARg SRC3 recr	PPARg SRC2 ag	PPARg SRC1 conf	PPARg SRC3 ag
N#C/C(=C\c1ccc(N2CCOCC2)o1)C(=O)NCC1CCCO1 (configuration not stated)	2143	13.6	20.5*	1833	2010*	4.0	9.5	5.2	6.3
C=CCn1c(-c2cccc(Cl)c2)n[nH]c1=S	.	19.9	24.9*	.	2008*	27.8*	19.8	13.9	12.6
Cc1ccc(C)c(SCC(=O)NCc2ccco2)c1	.	10.6	-2.0	.	1634	-0.1	.	.	.
Cc1cccc(-n2c(=S)[nH]c3sc4c(c3c2=O)CCc2ccccc2-4)c1	2821*	36.1*	25.9*	2699*	2315*	20.8	33.9*	22.2*	24.2*
COC(=O)c1cc2c(C)cc3ccc(C)cn3c-2c1C(=O)OC	.	41.1*	26.3*	.	2394*	47.2*	12.1	8.8	4.8
S=C1NC2CCCCC2N1 (configuration not stated)	1794	7.9	5.9	1737	1373	-3.4	.	.	.
Oc1c(Br)cc(Br)cc1C=NCc1ccccc1	2047	11.8	13.5	1719	1715	6.6	.	.	.
O=c1c2cn[nH]c2nc(SCc2ccccc2F)n1-c1ccc(Br)cc1	1760	-0.8	7.2	1579	1610	3.2	.	.	.
Cn1c(N/N=C/c2c[nH]c3ccccc23)nc2ccccc21	.	23.8*	17.8	.	1730	4.1	12.2	6.0	8.1
CSc1ccccc1-c1n[nH]c(=S)o1	4008*	95.6*	69.5*	3610*	3652*	44.5*	50.5*	33.0*	34.1*
CCCCOC(=O)C(C)Nc1n[nH]c(=S)[nH]c1=O (configuration not stated)	.	21.1	13.5	.	1892	26.0*	27.2*	26.6*	16.3
CC(C)CCNC(=O)CCCn1c(=O)[nH]c2ccc(Br)cc2c1=O	.	8.4	1.3	.	1635	9.7	.	.	.
C=CCn1c(NC(C)c2cc(Cl)ccc2O)nc2ccccc21 (configuration not stated)	.	27.1*	41.0*	.	1650	28.1*	19.0	31.8*	31.5*
COc1cccc(-c2csc(N3CCN(C(=S)Nc4ccccc4Cl)CC3)n2)c1	.	3.1	0.4	.	1818	3.9	.	.	.
COc1cccc(Nc2nc(-c3sc(NC(=O)c4ccccc4)nc3C)cs2)c1	.	15.4	13.3	.	1767	26.7*	41.5*	25.7*	19.3
CCSCc1nnc(SCC(=O)Nc2nc(C)cs2)n1C	1626	-1.8	-4.9	1674	1578	2.1	.	.	.
O=C(O)c1cccnc1SCC(=O)N1CCCCCC1	.	4.6	19.5*	.	1613	8.1	3.9	6.3	1.2
Cc1ccc(C(=O)NCCc2ccc(S(=O)(=O)N3CCCC3)cc2)cc1	1940	0.4	4.1	1782	1639	0.2	.	.	.
Cc1ccc(S(=O)(=O)/N=C(\CCl)N2CCOCC2)cc1	1783	7.5	3.0	1645	1524	-2.4	.	.	.
Cc1cc(=S)c2cccc(C)c2[nH]1	2464*	22.2*	16.5	2209*	2155*	20.2	1.7	2.8	2.1
Cc1cc(N2C(=O)C3C4CC(C(Br)C4Br)C3C2=O)no1 (configuration not stated)	1819	13.8	-3.6	1648	1443	-3.3	.	.	.
Cc1cc2cc(CNS(=O)(=O)c3ccc4ccccc4c3)ccc2n1C	.	21.0	17.8	.	3303*	37.8*	104.2*	78.6*	65.4*
O=C(O)c1cc(-c2cccs2)nn1-c1cccc(Cl)c1	1898	-3.7	5.7	1777	1488	3.8	.	.	.
